Results published in PubChem BioAssay AID686928 (Broad Institute, 2013).
Measured potencies and affinities stand elsewhere. The source made the active and inactive calls. No rule for the calls is given here.

Assay: HeLa cell cytotoxicity, dose response, cytotoxicity control, 24 h, plate reader, dry powder (AID 686928)

Structure (SMILES)	outcome
CCn1nnnc1N	inactive
CCCCCCCCCC(=O)C(O)CC (configuration not stated)	inactive
